HCV inhibitor: qHTS Assay for Inhibitors of Hepatitis C Virus (HCV); Huh7.5.1 HCVcc-Cre infection, luciferase reporter, 44 h; Potency, µM (doses to about 41.8 µM), without a hit: top-dose activity change, negative = inhibition, actives largely listed as inhibitors; hit rate 3.4% among 340,000; AID 651820, 2012
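Cells seeded at 1,000/well and cultured 4 h, then compounds added followed by HCVcc-Cre virus (~0.5 moi). After 44 h further culture, luciferase substrate was added, plates held 15 min at room temperature, and luminescence read for 15 sec.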
Pf growth 96h: Primary qHTS for delayed death inhibitors of the malarial parasite plastid, 96 hour incubation; P. falciparum luciferase reporter growth, 96 h; Potency, µM (highest dose often 28.7 µM), for inactives: top-dose activity change, negative = inhibition, actives largely listed as inhibitors; hit rate 6.9% among 320,000; AID 504834, 2011
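96 h incubation, 37 C, 5% CO2, of luciferase-reporter P. falciparum-infected RBCs (2% hematocrit, 0.05% parasitemia final) with test compounds; endpoint luminescence.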
AMA1 RON2 block: qHTS for Inhibitors of AMA1-RON; Towards Development of Antimalarial Drug Lead: Primary Screen; Potency, µM (series often up to 58.2 µM), without a hit: top-dose activity change, negative = inhibition, most hits filed as inhibitors; AID 720542, 2013; AlphaScreen AMA1-biotinylated RON2 peptide binding; Plasmodium falciparum AMA1 (3D7) - RON2 peptide interaction; hit rate 0.2% among 360,000;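 note: 0% = vehicle wells and -100% = peptide control; nearly all actives have a fitted effect of over 45% in size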
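AMA1 (3D7) with his tag at 25 nM final met compounds first, then biotinylated RON2 peptide at 25 nM; detection used donor plus acceptor beads, 10 µg/mL apiece, read by AlphaScreen after 30 min at room temperature.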
AmpC inh detg: qHTS Inhibitors of AmpC Beta-Lactamase (assay with detergent); P00811; hit rate 0.041% among 370,000; Potency, µM (titrated, usually from 114 µM), for the others: at the highest dose activity change, negative = inhibition, hits mostly inhibitors; AmpC hydrolysis of nitrocefin, absorbance 480 nm, 0.01% Triton;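 note: 0% = no-compound wells and -100% = no-enzyme wells; nearly all actives have a fitted effect of over 25% in size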
Target sequence (P00811 whole entry, looked up): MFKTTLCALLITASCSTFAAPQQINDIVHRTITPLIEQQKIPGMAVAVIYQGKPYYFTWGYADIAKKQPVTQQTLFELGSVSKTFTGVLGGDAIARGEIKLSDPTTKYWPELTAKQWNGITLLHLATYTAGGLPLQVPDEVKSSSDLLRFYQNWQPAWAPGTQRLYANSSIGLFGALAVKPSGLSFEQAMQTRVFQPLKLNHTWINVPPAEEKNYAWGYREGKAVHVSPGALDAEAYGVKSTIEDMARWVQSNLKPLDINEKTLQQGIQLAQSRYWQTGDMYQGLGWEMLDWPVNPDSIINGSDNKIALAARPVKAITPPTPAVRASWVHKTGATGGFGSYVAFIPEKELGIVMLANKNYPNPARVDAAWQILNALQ
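AmpC (5.3 nM in the dispensed reagent) in 20 mM phosphate pH 7.0 with 0.01% (detergent screen) or 0.0001% Triton X-100 was preincubated with compounds for 15 min at room temperature. Nitrocefin was then added from an 800 uM solution, and hydrolysis was followed at 480 nm.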
Pf growth 48h: Primary qHTS for delayed death inhibitors of the malarial parasite plastid, 48 hour incubation. P. falciparum luciferase growth in erythrocytes, 48 h. Potency, µM (titrated, usually from 28.7 µM), without a hit: top-dose activity change, negative = inhibition, hits mostly inhibitors. hit rate 5.9% among 310,000. AID 504832, 2011
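Cell-based growth assay: transgenic P. falciparum expressing firefly luciferase, cultured in red cells within RPMI 1640 containing 0.5% w/v Albumax, 24 mM bicarbonate and gentamycin. A drop in luciferase activity indicates inhibition.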
AmpC inh no detg: qHTS Inhibitors of AmpC Beta-Lactamase (assay without detergent); P00811; AmpC nitrocefin hydrolysis, absorbance 480 nm, 0.0001% Triton; Potency, µM (highest dose often 57.1 µM), for the others: at the top dose activity change, negative = inhibition, hits mostly inhibitors; hit rate 0.52% among 330,000;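 note: plate controls were no compound for no effect and no enzyme for full effect; nearly all actives have a fitted effect of over 20% in size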
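20 mM phosphate pH 7.0 + 0.01% (detergent screen) or 0.0001% Triton X-100; 5.3 nM AmpC reagent; cpd preinc 15 min RT; nitrocefin (800 uM stock) to start; A480 q20 s × 4 min; Activity was normalised to no-enzyme and no-compound control wells.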
* hit, by the source's call; [ ] = another dose, or the depositor's remark. Only some compounds are listed: those with a hit (about 11% of all), similar ones and a draw of the others. Calls come from the whole dose curve; as a rule, active = well fitted curve in the direction sought with a large enough effect; inconclusive = small, poorly fitted or top-dose-only effect, or another doubt; inactive = no such curve, though single readings can be large; an effect the other way counts as inactive or inconclusive. Unless noted, % is set by controls: 0 for no effect and ±100 for the full control effect; potency is the fitted concentration of half-maximal effect.

What do the screens show for `O=S(=O)(c1ccc(F)cc1)c1snnc1-c1ccccc1`?
HCV inhibitor: -22%; Pf growth 96h: inconclusive; AMA1 RON2 block: -13%; AmpC inh detg: 2%; Pf growth 48h: 9.3µM*; AmpC inh no detg: 113%

Results for O=C(CSc1nc2ccccc2s1)N1c2ccccc2Sc2ccc(C(F)(F)F)cc21 ?
HCV inhibitor: inconclusive; Pf growth 96h: inconclusive; AMA1 RON2 block: -5%; AmpC inh detg: -7%; Pf growth 48h: 15µM*; AmpC inh no detg: -28%

What do the screens show for `O=C(Cn1ncc2c3ccccc3n(Cc3ccccc3F)c2c1=O)NCc1ccccc1Cl`?
AmpC inh detg: -7%

Results for CCCc1nn2c(=O)cc(COC(=O)c3cccc(NC(=O)COc4ccc(F)cc4)c3)nc2s1 ?
AmpC inh detg: 20%

How did Cn1c(=O)c2c(nc(CN3CCN(c4ccccc4)CC3)n2CCCc2ccccc2)n(C)c1=O do in these assays?
HCV inhibitor: 18%; AMA1 RON2 block: -5%

Results for O=C(NCC1CCCN1S(=O)(=O)c1cccs1)C(=O)Nc1ccc(F)cc1 (stereo unspecified) ?
HCV inhibitor: -2%[8.37 µM]; Pf growth 96h: 40%; AMA1 RON2 block: 10%; AmpC inh detg: inconclusive; Pf growth 48h: 35%; AmpC inh no detg: 28µM*

How did Cc1cc(F)ccc1NCc1ccccc1-c1nnc(-c2ccccc2Cl)o1 do in these assays?
AmpC inh detg: 16%

Results for CC(=O)NC(c1cc(Cl)c2cccnc2c1O)C1CC1 (stereo unspecified) ?
Pf growth 96h: 13µM*; AmpC inh detg: -2%; Pf growth 48h: 4.1µM*; AmpC inh no detg: -21%

How did Cc1cccc(N2CCN(C(=O)c3cn(C4CCCCC4)c(=O)c4c3c3ccccc3n4C)CC2)c1C do in these assays?
AmpC inh detg: 10%

Results for O=C(OC1C[C@H]2CC[C@@H](C1)[N+]21CCCC1)C(O)(c1ccccc1)c1ccccc1 (stereo partly specified) ?
Pf growth 96h: 9%; Pf growth 48h: 6.7µM*

What do the screens show for `O=C(CCc1nnc2ccc(N3CCCCC3)nn12)NCC1CCN(Cc2ccc(F)cc2)CC1`?
HCV inhibitor: -7%; Pf growth 96h: 10µM*; AMA1 RON2 block: -5%; AmpC inh detg: 0%; Pf growth 48h: inconclusive; AmpC inh no detg: 55%

What do the screens show for `CC1CCC(C(C)C)C(OC(=O)Cn2c(-c3ccc(Br)cc3)[n+](C)c3ccccc32)C1` (stereo unspecified)?
HCV inhibitor: inconclusive; Pf growth 96h: inconclusive; AMA1 RON2 block: -17%; AmpC inh detg: -3%; Pf growth 48h: 1.7µM*; AmpC inh no detg: 107%

Results for CCn1c(COc2cccc(OC)c2)nnc1SCC(=O)Nc1ccccc1C(=O)OC ?
HCV inhibitor: inconclusive; AMA1 RON2 block: -11%; AmpC inh detg: inconclusive; Pf growth 48h: inconclusive; AmpC inh no detg: 62%

What do the screens show for `Cc1ccc(-n2nc(CO)c(C(=O)NC(C)c3ccccc3)n2)cc1C` (stereo unspecified)?
AmpC inh detg: -6%

How did CCOC(=O)C(C)NC(=O)c1cc2c(=O)[nH]c3ccc(C)cc3c2s1 (stereo unspecified) do in these assays?
AmpC inh detg: 11%

What do the screens show for `Cc1ccc([N+](=O)[O-])cc1NC(=O)CCSc1ccc(Cl)cc1`?
HCV inhibitor: inconclusive; Pf growth 96h: 9.3µM*; AMA1 RON2 block: 0%; AmpC inh detg: 3%; Pf growth 48h: 18%; AmpC inh no detg: -25%

How did COc1ccc(CNn2c(-c3cccc(C)c3)nc3ccccc3c2=O)cc1OC do in these assays?
HCV inhibitor: inconclusive; Pf growth 96h: 12µM*; AMA1 RON2 block: 36%; AmpC inh detg: inconclusive; AmpC inh no detg: 83%

What do the screens show for `N#Cc1cccc2c1-c1ccccc1/C2=N/NC(N)=S`?
HCV inhibitor: 13µM*; Pf growth 96h: inconclusive; AMA1 RON2 block: 70%; AmpC inh detg: 1%; Pf growth 48h: -6%[0.00184 µM]; AmpC inh no detg: -36%

What do the screens show for `C=CCNC(=O)/C(C#N)=C\c1cc(Cl)c(O)c(OCC)c1`?
HCV inhibitor: -10%; Pf growth 96h: inconclusive; AMA1 RON2 block: -9%; AmpC inh detg: -1%; Pf growth 48h: -4%; AmpC inh no detg: -15%

What do the screens show for `Cc1ccc(C)c(NS(=O)(=O)c2ccc3c(c2)n(C)c(=O)n3C)c1`?
AmpC inh detg: -1%

How did COc1cc(C2C3=C(CCCC3=O)Nc3ccc4ncccc4c32)ccc1O (stereo unspecified) do in these assays?
HCV inhibitor: -12%; Pf growth 96h: 29%; AMA1 RON2 block: -6%; AmpC inh detg: -1%; Pf growth 48h: -12%; AmpC inh no detg: -33%

Results for COc1cccc(C(C(=O)NC2CCCC2)N(C(=O)c2ccco2)c2ccccc2)c1OC (stereo unspecified) ?
HCV inhibitor: -5%; Pf growth 96h: -19%; AMA1 RON2 block: 2%; AmpC inh detg: -2%; Pf growth 48h: 9.3µM*; AmpC inh no detg: 9%

How did CC1Sc2ccc(S(=O)(=O)CCC(=O)Nc3ccccn3)cc2NC1=O (stereo unspecified) do in these assays?
HCV inhibitor: 9%; Pf growth 96h: 9.3µM*; AMA1 RON2 block: 7%; AmpC inh detg: inconclusive; Pf growth 48h: 14%; AmpC inh no detg: -28%

Results for Cc1ccc(Cn2ncc(Cl)c(Cl)c2=O)cc1 ?
HCV inhibitor: 11µM*; Pf growth 96h: inconclusive; AMA1 RON2 block: 2%; AmpC inh detg: -9%; Pf growth 48h: -2%; AmpC inh no detg: -24%

How did Fc1ccccc1-c1csc(=Nc2cccnc2)n1CC1CCCO1 (stereo unspecified) do in these assays?
HCV inhibitor: inconclusive; Pf growth 96h: 12µM*; AMA1 RON2 block: -27%; AmpC inh detg: 3%; Pf growth 48h: 8.3µM*; AmpC inh no detg: 9%
